According to the supplement of paper PMC11732987, “Enantioselective OTUD7B fragment discovery through chemoproteomics screening and high-throughput optimisation” (Communications Chemistry, 2025):

Columns and labels:
Experiment in all cases: log2 ratio of Biotin-Ahx-Ub-VS probe labelling (fragment/DMSO); higher = less target engagement (more negative = stronger competition), active = hit call of the paper (q ≤ 0.05, log2 ratio ≤ -1)
Conditions in all cases: compound concentration: 200 uM; treatment time: 3 h
USP34 = USP34 (UniProt Q70CQ2)
Outline: (§1)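 In triplicate, 495 µg of HEK293T lysate per sample was incubated with fragment at 200 µM or vehicle for 3 h. Biotin-Ahx-Ub-VS was then added to 0.5 µM final for 1 h, and labelled DUBs were captured with NeutrAvidin, digested with LysC and trypsin, and measured by diaPASEF LC-MS/MS. Data are average log2 fragment/vehicle ratios by unpaired t-test from global-median-normalised Spectronaut label-free quantities, restricted to proteins with ≥2 unique peptides.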

USP36 = molecular target: T1, USP36 (UniProt Q9P275)
T1 sequence (whole entry): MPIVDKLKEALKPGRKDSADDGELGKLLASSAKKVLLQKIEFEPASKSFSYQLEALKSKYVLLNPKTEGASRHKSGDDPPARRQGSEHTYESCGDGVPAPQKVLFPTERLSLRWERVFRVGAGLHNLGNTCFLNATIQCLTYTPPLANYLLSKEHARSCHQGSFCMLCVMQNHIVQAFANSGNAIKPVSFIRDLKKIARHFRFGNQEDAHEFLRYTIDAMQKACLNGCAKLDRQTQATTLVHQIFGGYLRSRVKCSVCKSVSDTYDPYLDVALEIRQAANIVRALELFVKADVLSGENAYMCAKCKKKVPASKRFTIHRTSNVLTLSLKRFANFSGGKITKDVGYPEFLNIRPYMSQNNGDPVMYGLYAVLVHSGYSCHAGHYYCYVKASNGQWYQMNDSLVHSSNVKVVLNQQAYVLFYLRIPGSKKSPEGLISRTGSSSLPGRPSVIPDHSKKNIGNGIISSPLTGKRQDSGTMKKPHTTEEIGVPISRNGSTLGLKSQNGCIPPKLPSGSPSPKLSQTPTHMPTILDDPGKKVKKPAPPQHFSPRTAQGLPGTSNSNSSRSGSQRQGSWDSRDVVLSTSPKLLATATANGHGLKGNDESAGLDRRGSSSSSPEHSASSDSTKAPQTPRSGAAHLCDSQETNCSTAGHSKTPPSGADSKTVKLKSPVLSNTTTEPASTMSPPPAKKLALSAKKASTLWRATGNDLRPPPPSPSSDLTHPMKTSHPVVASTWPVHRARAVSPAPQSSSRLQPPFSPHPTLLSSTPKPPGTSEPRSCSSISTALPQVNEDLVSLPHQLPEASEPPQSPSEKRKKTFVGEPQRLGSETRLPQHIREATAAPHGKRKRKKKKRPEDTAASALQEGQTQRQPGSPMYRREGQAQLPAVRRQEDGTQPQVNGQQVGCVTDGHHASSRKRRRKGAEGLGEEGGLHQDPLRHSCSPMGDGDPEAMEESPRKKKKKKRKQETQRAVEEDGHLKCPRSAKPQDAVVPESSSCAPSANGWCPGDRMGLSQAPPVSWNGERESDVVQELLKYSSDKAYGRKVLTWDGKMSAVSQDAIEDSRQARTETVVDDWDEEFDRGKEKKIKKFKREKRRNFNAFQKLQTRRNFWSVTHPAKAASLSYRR
Outline: as §1

USP38 = molecular target: T2, USP38 (UniProt Q8NB14)
T2 sequence (whole entry): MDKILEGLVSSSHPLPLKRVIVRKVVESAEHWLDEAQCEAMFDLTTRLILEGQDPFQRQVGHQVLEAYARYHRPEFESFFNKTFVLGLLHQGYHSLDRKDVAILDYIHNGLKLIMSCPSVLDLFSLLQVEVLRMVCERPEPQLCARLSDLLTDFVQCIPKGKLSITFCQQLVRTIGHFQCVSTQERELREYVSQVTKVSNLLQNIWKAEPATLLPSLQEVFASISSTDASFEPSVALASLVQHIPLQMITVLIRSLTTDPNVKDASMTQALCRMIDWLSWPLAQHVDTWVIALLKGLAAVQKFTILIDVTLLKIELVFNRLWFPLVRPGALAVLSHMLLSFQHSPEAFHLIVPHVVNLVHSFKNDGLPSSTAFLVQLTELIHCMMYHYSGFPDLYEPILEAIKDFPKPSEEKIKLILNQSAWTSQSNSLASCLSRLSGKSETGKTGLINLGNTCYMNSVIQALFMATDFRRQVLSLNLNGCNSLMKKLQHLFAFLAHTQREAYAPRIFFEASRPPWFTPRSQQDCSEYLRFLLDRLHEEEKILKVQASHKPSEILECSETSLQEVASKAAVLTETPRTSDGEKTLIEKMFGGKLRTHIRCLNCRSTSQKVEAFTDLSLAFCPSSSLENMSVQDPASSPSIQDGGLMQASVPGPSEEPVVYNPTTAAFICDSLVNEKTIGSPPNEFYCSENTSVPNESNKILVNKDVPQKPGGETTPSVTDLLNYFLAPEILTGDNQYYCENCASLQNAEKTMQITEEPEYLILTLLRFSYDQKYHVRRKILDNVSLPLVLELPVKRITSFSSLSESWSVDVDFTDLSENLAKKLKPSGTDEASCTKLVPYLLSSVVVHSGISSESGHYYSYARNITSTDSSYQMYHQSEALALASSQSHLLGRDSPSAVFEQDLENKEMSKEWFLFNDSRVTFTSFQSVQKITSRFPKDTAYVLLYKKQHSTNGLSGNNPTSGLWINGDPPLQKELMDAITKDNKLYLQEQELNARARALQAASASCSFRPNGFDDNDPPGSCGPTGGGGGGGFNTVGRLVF
Outline: as §1

USP39 = molecular target: T3, USP39 (UniProt Q53GS9)
T3 sequence (whole entry): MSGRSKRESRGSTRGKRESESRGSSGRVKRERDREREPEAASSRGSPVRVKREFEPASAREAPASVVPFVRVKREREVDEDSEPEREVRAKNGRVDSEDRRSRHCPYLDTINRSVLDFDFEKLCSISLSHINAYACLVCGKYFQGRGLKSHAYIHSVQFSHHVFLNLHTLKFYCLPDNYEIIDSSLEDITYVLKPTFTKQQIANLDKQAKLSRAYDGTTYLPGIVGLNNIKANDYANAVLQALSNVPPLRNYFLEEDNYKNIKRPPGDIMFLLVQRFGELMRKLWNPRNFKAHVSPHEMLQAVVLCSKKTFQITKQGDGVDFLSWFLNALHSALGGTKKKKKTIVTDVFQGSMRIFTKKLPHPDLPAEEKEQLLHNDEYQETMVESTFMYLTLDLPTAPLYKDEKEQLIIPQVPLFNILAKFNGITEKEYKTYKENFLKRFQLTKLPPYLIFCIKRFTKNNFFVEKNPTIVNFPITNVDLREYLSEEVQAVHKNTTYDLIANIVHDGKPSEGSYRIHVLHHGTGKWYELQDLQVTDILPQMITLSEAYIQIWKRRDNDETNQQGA
Outline: as §1

USP4 = molecular target: T4, USP4 (UniProt Q13107)
T4 sequence (whole entry): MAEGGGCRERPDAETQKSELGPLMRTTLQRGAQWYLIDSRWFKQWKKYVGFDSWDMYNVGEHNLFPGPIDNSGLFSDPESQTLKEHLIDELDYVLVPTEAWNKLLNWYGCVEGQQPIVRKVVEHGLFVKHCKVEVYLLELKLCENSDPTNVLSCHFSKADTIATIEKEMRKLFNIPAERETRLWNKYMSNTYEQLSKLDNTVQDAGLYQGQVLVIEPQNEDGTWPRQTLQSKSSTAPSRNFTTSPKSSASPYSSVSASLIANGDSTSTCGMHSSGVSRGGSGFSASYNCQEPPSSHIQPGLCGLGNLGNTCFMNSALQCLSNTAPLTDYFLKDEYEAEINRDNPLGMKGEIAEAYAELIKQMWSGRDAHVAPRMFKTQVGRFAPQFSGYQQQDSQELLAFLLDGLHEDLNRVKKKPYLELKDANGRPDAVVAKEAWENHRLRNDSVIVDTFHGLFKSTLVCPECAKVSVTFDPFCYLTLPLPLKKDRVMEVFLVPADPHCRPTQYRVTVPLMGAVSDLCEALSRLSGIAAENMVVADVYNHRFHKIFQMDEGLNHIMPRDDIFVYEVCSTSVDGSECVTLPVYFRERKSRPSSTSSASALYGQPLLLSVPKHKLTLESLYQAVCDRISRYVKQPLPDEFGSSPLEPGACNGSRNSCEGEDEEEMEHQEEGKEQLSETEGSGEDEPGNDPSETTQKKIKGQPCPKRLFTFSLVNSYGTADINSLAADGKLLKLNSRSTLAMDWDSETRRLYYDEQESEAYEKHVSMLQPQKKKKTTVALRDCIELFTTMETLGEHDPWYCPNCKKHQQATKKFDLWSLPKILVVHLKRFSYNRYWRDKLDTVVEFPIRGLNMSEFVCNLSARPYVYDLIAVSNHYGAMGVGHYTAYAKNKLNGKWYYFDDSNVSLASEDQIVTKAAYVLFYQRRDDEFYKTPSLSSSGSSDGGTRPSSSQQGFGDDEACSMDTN
Outline: as §1

Measured: log2 ratio of Biotin-Ahx-Ub-VS probe labelling

Chain of USP34 (Q70CQ2 whole entry, the tested form may be a part): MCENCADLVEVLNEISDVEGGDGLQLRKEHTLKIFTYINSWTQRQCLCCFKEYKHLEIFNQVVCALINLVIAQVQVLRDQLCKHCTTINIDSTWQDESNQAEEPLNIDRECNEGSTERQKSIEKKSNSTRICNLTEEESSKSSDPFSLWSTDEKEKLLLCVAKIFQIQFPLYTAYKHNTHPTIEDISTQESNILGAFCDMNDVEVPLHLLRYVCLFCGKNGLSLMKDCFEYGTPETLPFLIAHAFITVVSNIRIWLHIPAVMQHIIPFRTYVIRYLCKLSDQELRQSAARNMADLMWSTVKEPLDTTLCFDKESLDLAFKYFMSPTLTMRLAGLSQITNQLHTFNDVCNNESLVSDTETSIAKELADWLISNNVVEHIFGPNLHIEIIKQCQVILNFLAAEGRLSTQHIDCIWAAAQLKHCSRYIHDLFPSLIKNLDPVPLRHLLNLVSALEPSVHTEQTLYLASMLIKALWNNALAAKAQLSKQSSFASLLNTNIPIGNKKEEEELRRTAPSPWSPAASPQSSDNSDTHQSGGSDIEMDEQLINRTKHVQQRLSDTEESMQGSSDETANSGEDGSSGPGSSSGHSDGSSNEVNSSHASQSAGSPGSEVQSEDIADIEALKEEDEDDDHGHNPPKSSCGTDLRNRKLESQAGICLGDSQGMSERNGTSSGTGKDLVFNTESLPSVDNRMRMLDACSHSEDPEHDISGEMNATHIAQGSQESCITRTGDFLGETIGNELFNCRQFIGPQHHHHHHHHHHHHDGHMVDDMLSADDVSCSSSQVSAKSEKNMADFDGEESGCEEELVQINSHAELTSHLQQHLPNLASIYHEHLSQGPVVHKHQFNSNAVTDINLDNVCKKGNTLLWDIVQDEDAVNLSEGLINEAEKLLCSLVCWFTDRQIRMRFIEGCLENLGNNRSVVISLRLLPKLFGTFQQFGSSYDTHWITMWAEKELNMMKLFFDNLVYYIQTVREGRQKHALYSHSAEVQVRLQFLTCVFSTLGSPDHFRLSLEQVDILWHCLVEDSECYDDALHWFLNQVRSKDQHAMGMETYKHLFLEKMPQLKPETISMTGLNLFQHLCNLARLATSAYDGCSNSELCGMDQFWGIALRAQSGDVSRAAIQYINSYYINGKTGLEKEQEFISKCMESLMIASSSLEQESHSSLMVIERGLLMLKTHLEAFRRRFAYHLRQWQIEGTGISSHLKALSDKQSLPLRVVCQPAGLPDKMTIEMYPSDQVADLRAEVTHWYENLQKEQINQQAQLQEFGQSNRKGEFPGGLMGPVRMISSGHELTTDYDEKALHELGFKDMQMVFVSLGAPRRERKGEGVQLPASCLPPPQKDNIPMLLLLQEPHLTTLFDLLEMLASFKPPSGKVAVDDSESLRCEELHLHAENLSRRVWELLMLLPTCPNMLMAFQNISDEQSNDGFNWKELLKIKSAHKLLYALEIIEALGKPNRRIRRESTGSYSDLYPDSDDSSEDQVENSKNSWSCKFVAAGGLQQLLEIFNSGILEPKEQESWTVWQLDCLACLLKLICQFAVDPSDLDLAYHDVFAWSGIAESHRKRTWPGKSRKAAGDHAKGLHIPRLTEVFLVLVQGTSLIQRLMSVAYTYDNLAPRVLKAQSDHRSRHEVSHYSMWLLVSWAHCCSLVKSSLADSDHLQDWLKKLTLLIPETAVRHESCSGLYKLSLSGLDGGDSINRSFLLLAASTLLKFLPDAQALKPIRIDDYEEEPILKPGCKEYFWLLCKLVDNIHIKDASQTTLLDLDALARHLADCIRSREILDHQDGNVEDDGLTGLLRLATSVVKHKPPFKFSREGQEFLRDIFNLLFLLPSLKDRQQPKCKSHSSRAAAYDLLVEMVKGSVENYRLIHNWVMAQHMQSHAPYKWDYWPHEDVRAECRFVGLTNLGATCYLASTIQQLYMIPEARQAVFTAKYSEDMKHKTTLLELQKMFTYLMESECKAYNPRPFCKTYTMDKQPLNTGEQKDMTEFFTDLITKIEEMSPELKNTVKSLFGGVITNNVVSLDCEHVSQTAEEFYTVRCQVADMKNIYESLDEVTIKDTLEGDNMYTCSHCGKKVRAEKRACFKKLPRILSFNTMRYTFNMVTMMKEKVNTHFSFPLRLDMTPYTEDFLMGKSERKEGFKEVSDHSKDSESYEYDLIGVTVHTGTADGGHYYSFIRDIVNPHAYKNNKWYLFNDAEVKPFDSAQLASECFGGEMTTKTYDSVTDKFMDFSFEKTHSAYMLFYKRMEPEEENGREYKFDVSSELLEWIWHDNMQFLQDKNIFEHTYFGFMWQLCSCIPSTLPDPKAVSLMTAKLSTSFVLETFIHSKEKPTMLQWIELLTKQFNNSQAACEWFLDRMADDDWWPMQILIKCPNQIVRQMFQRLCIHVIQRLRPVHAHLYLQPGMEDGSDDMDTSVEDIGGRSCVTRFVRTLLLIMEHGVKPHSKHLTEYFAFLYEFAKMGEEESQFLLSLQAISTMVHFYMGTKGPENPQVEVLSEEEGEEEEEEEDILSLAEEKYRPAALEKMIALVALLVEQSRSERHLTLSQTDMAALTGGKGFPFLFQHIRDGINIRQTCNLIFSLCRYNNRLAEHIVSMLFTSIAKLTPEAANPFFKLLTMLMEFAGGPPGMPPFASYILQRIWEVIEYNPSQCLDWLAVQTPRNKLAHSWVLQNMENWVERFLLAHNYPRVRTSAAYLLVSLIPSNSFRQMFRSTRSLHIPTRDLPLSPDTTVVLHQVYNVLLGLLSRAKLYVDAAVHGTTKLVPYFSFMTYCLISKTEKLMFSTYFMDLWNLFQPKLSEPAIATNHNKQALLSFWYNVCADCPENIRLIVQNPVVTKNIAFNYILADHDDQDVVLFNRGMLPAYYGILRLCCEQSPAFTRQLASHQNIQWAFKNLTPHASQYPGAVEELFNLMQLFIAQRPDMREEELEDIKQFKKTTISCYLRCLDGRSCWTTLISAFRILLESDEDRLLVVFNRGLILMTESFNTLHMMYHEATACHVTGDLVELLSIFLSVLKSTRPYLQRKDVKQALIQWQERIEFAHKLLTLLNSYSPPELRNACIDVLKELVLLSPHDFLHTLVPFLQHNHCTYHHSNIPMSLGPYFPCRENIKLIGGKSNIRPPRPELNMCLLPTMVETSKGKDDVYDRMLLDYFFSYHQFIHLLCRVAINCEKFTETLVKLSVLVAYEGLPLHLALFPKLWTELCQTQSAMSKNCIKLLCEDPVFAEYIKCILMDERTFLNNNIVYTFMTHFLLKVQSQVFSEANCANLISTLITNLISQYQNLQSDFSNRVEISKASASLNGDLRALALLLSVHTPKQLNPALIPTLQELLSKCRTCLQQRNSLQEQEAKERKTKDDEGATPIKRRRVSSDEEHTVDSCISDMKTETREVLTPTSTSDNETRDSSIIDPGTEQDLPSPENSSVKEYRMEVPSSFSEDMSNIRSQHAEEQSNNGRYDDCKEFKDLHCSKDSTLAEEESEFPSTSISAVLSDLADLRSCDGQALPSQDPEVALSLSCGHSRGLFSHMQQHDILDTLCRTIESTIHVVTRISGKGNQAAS

O=C(CCl)N1CCN(C(=O)Nc2ccccc2)CC1
inactive: USP34 -0.102 | USP36 -0.282 | USP38 0.184 | USP39 -0.0496 | USP4 0.0949
